From PubChem BioAssay
A number with no mark means an inactive call. No rule for the calls is given here.

Target: Pantothenate synthetase (Mycobacterium tuberculosis (strain ATCC 25618 / H37Rv)) (UniProt P9WIL5)
Assay: Recombinant Mtb pantothenate synthetase (PanC) inhibitors, coupled enzyme, confirmatory (AID 375);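 also: 0% = full reaction with vehicle and 100% = no enzyme background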
Conditions: coupled enzyme assay; at 10 µM, stronger effect = higher value

Chain of Pantothenate synthetase (Mycobacterium tuberculosis (strain ATCC 25618 / H37Rv)) (P9WIL5 whole entry, looked up): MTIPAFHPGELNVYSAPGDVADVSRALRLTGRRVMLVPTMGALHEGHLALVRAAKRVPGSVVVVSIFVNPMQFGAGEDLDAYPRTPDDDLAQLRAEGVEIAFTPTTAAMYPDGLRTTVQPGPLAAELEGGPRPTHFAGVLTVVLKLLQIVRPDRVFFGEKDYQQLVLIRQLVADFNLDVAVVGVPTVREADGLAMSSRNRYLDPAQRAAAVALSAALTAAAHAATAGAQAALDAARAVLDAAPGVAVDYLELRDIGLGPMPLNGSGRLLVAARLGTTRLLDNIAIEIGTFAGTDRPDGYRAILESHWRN

| Compound | inhibition |
| --- | --- |
| O=C(O)C1CC(=O)N(Cc2ccccc2)C1 (stereo not given) | 1% |
| Nc1cc(N)cc(-c2nc3ccccc3o2)c1 | 4% |
| CCn1c(CSc2nnc(-c3cccnc3)n2-c2ccccc2C)nc2cc(C(=O)O)ccc21 | 0% |
| N#Cc1nc(COc2ccccc2)oc1NCCN1CCOCC1 | 0% |
| COc1ccccc1OCc1ccc(C(=O)NC(C)(C)C)o1 | 2% |
| CN1CCN(C(=O)C2(NC(=O)Nc3cccc(F)c3)CCCCC2)CC1 | 0% |
| O=C(O)c1cccc(NC(=O)C2C3C=CC(C3)C2C(=O)OCC(F)(F)C(F)F)c1 (stereo not given) | 5% |
| O=S(=O)(NCCc1csc(-c2ccccc2)n1)c1ccc2c(c1)OCCO2 | 4% |
| Clc1ccc(-c2nnc3sc(-c4ccc(Br)o4)nn23)cc1 | 0% |
| COc1ccc(Br)cc1CNC(=O)CCc1nc(-c2ccc(C)cc2)no1 | 4% |
| COc1ccccc1NC(=O)C1=C(C)NC(SCC(=O)c2ccc(C)cc2)=C(C#N)C1c1ccco1 (stereo not given) | 0% |
| COc1cc2nc(SCC(=O)NC3CC3)n(CCC3=CCCCC3)c(=O)c2cc1OC | 1% |
| COc1ccc(N(CC(=O)O)S(=O)(=O)c2ccc(OC)c(OC)c2)cc1 | 5% |
| CCOC(=O)Nc1cc(OC)c(OC)cc1Cc1nccc2cc(OC)c(OC)cc12 | 0% |
| O=C(O)c1cccc(CN2C(=O)SC(Nc3ccccc3)C2=O)c1 (stereo not given) | 4% |
| COC(=O)CC(C(=O)Nc1cc(C(=O)OC)cc(C(=O)OC)c1)N1CCN(C)CC1 (stereo not given) | 3% |
| COc1ccc(OCCOC(=O)c2cccs2)cc1 | 0% |
| CCCCNC(=O)c1nnn(-c2ccccc2)c1N | 0% |
| O=C(Nc1ccon1)c1cccc(S(=O)(=O)N2CCCC2)c1 | 2% |
| Cc1ccc(CCP(=O)(O)CN2CCOCC2)cn1 | 0% |
| CC(C)n1c(=NC(=O)c2ccco2)c(C#N)cc2c(=O)n3ccccc3cc21 | 0% |
| O=S(=O)(c1ccc2c(c1)OCCO2)N(Cc1ccc(F)cc1)Cc1nnc(-c2cccs2)o1 | 5% |
| CC1CCN(S(=O)(=O)c2cn(CC(=O)N3CCN(C)CC3)c(=O)c3ccccc23)CC1 | 4% |
| O=C1CC(Cc2ccccc2)C(=O)N1CCCn1ccnc1 (stereo not given) | 0% |
| COc1ccc(-c2cc3c(=O)n(CC(=O)NC4CCN(Cc5ccccc5)CC4)ncn3n2)cc1 | 1% |

| Compound | inhibition |
| --- | --- |
| N#CC1=C(SCC(=O)NC23CC4CC(CC(C4)C2)C3)NC(=O)C(C#N)C12CCCCC2 (stereo not given) | 0% |
| CCOc1ccc(NC(=O)COC(=O)Cn2cnnn2)cc1OCC | 0% |
| O=C1CCc2cc(OCCCCc3nnnn3C3CCCCC3)ccc2N1 | 3% |
| CCCCN1C(=O)C2C(C(=O)Nc3cccc(OC)c3)C3C=CC2(O3)C1C(=O)NC1CCCCC1C (stereo not given) | 0% |
| Cc1ccc(-c2cc(C(F)(F)F)n3nc(C(=O)N4CCCC4)cc3n2)cc1 | 5% |
| CC1=C(C(=O)OC(C)C)C(C2CC=CCC2)NC(=O)N1 (stereo not given) | 6% |
| N#Cc1nc(COc2ccc(Br)cc2)oc1N1CCCC1 | 16% |
| O=C(CCCn1ncn2c(cc3occc32)c1=O)N1CCc2ccccc2C1 | 6% |
| COc1ccc(COC(=O)c2n[nH]c3ccccc23)cc1F | 0% |
| CCCN(CCC)CCNC(=O)c1cc2c(=O)n(C)c3ccccc3c2n1C | 0% |
| COc1cccc(NC(=O)CN2CCN(c3ccccc3F)CC2)c1 | 4% |
| CCCCOn1c(C)c(C(=O)OCC)c2c3nonc3ccc21 | 0% |
| CN=C1CC(C)(C)CC(=O)/C1=C(/O)CCC(=O)NC | 0% |
| CCCOc1nc(N)c(C#N)c(-c2ccccc2F)c1C#N | 4% |
| Cc1ccc2cc(CN(CC3CCCO3)S(=O)(=O)c3ccc4c(c3)OCCO4)c(=O)[nH]c2c1C (stereo not given) | 2% |
| CCN1C(=O)c2cccc3c(NC(=O)c4ccc(S(=O)(=O)N(C)C)cc4)ccc1c23 | 1% |
| CCOc1ccccc1C(=O)NCCC(=O)O | 2% |
| Cc1ccc2c(C)nc(NC3=NCN(C(C)C)CN3)nc2c1 | 0% |
| CN1Cc2c(N)cccc2C(c2ccccc2)C1 (stereo not given) | 0% |
| CC(NC(=O)Nc1nccs1)(C(F)(F)F)C(F)(F)F | 5% |
| COc1ccc(C(=O)NCCc2nnc(SCc3nc4ccccc4c(=O)[nH]3)n2C)cc1 | 0% |
| COc1ccc2c3c(c(=O)oc2c1OCC(N)=O)CCCC3 | 2% |
| Nc1nc(Cl)nc2c1ncn2[C@@H]1O[C@H](CO)[C@@H](O)[C@H]1O | 3% |
| CCOc1ccc(S(=O)(=O)n2nc(C)cc2C)c2ccccc12 | 0% |
| Cc1cc(C)nc(SCc2ccc3nonc3c2)n1 | 1% |
